PubChem BioAssay (NCI)
About 83,000 compounds went through this panel and 20% of them were active in at least one assay; those are over-represented in the sample as a whole.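 Each cell line was grown in a 96-well plate and treated with one concentration of compound for 48 hours. Values below 10 were considered active.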 Values without a mark were called inactive. Activity calls are given as the source filed them.

Assays:
Test in all cases: NCI-60 one-dose screen, 48 h (100 = growth as untreated, 0 = no growth, -100 = all killed)
Conditions in all cases: 10 µM unless noted
DU-145 prostate = system: DU-145 prostate
K-562 leukemia = system: K-562 leukemia
MALME-3M melanoma = system: MALME-3M melanoma
MDA-MB-231 breast = system: MDA-MB-231 breast
RXF 393 renal = system: RXF 393 renal
SF-268 CNS = system: SF-268 CNS
SF-295 CNS = system: SF-295 CNS
SF-539 CNS = system: SF-539 CNS
UACC-257 melanoma = system: UACC-257 melanoma
M14 melanoma = system: M14 melanoma
HCT-15 colon = system: HCT-15 colon
HT29 colon = system: HT29 colon
SNB-75 CNS = system: SNB-75 CNS
SNB-19 CNS = system: SNB-19 CNS
U251 CNS = system: U251 CNS
PC-3 prostate = system: PC-3 prostate
SK-MEL-5 melanoma = system: SK-MEL-5 melanoma
UACC-62 melanoma = system: UACC-62 melanoma
LOX IMVI melanoma = system: LOX IMVI melanoma
SK-MEL-28 melanoma = system: SK-MEL-28 melanoma

Row | Compound | growth (DU-145 prostate) | growth (K-562 leukemia) | growth (MALME-3M melanoma) | growth (MDA-MB-231 breast) | growth (RXF 393 renal) | growth (SF-268 CNS) | growth (SF-295 CNS) [%] | growth (SF-539 CNS) | growth (UACC-257 melanoma) | growth (M14 melanoma) | growth (HCT-15 colon) | growth (HT29 colon) | growth (SNB-75 CNS) | growth (SNB-19 CNS) | growth (U251 CNS) | growth (PC-3 prostate) | growth (SK-MEL-5 melanoma) | growth (UACC-62 melanoma) | growth (LOX IMVI melanoma) | growth (SK-MEL-28 melanoma)
1 | COc1ccc2cc(Cn3cc[n+](Cc4ccc5ccccc5c4)c3)ccc2c1 | 52.2% | 18.4% | 24.3% | 29.8% | 4.94% (active) | 22.6% | 67 | 48.5% | -15.8% (active) | 17.5% | 95.7% | -33.5% (active) | 18.9% | 31.6% | 16.1% | 19% | -24% (active) | 15.2% | 28.4% | 11.7%
2 | COc1cc2c(cc1O)[C@@]1(C)[C@H](c3ccccc3Br)OC(=O)N1CC2 | 101% | 75% | 83.1% | 95.6% | 99.5% | 94.7% | 102 | 95.1% | 83.5% | 88.3% | 94.9% | 96.7% | 102% | 95.2% | 89.3% | 71.3% | 68% | 72.1% | 90.6% | 99.1%
3 | CC/C=C\C/C=C/C=C1/C(=O)C=C[C@@H]1C/C=C\CCCC(=O)OC | 40.1% | 2.34% (active) | 35% | 4.18% (active) | 32.9% | 21.9% | 81.8 | 26.8% | 66.5% | 32.1% | 4.13% (active) | 2.21% (active) | 93.4% | 62.3% | 28.7% | 30.2% | 70.1% | -6.19% (active) | -70% (active) | 36.7%
4 | O=C1CCCc2nc3sc4c(=O)n(-c5ccccc5Cl)nnc4c3cc21 | 111% | 102% | 102% | 93.6% | 91.2% | 103% | 95.1 | 103% | 85.3% | 106% | 84.3% | 77.5% | 114% | 93% | 88.5% | 83.6% | 87.9% | 90.6% | 102% | 109%
5 | O=C(N/N=C/c1ccc(O)cc1O)c1ccc(Nc2ccnc(C(F)(F)F)c2)cc1 | 53.5% | 74.9% | 46.6% | 46.1% | 95.3% | 41.1% | 47.8 | 27.6% | 44.6% | 36.1% | 39.7% | 58.6% | 62.2% | 32% | 24.6% | 50.2% | 20.7% | 11.7% | 12.9% | 60.7%
6 | CCCNc1nc2ccccc2c2c(=O)c3cccc(Cl)c3sc12 | 98.2% | 86% | 81.9% | 105% | 98.5% | 101% | 98.8 | 110% | 107% | 101% | 89.7% | 81.8% | 82.3% | 110% | 97.9% | 88.5% | 97.6% | 84.3% | 90.2% | 115%
7 | COc1cc2cc(Oc3ccc(NC(=O)Nc4ccccc4)cc3)c(C)nc2cc1OCCN1CCCCC1 | 89.6% | -45.6% (active) | -75% (active) | 85.7% | 53.5% | 83.5% | 100 | -80.4% (active) | 84% | -90.1% (active) | 14.3% | 17% | 74.9% | 91.6% | 21.5% | 82.7% | 84.7% | 95.4% | 78.7% | 91.6%
8 | O=c1[nH]c(-c2ccc(Cl)cc2)cn1-c1ccc(-n2cc(-c3ccc(Cl)cc3)[nH]c2=O)cc1 | 108% | 113% | 97.9% | 94.7% | 113% | 109% | 101 | 104% | 101% | 99.2% | 98.8% | 102% | 98.1% | 93.5% | 104% | 77.5% | 101% | 87.5% | 103% | 101%
9 | CC(CN)[C@@H]1CC[C@]2(CO)CC[C@]3(C)[C@H](CC[C@@H]4[C@@]5(C)CCC(N)C(C)(C)[C@@H]5CC[C@]43C)[C@@H]12 (stereo not given in full) | -87.9% (active) | -55.8% (active) | 74.2% | -68.5% (active) | 53.1% | -60.9% (active) | 56.9 | 42.2% | 78.1% | 11.8% | -75.4% (active) | -85.9% (active) | 52.2% | 5.3% (active) | -88.4% (active) | -76.2% (active) | 57.5% | 104% | -72.1% (active) | -39.8% (active)
10 | O=C1Nc2ccc(F)cc2/C1=C\c1nc(-c2ccccc2F)n2ccccc12 | -7.63% (active) | 102% | 83.3% | 98.5% | 84.5% | 85.1% | 104 | 64.7% | 96.2% | 97% | 26.3% | 13.8% | 95.8% | 94.3% | 73.5% | 76.3% | 89.7% | 94.6% | 61% | 130%
11 | CC1O[C@@H]2C[C@@](O)([C@H]1O)n1c3ccccc3c3c4c(c5c6ccccc6n2c5c31)C(=O)NC4=O (stereo not given in full) | 57.8% | 30% | 50.3% | 57.8% | 49.2% | 49.8% | 19.2 | 33.2% | 47.9% | 25.7% | 62% | 28.6% | 44.8% | 35% | 24.8% | 41.2% | 1.39% (active) | 9.56% (active) | 7.1% (active) | 69.1%
12 | CC(C)CCC[C@@H](C)C1CCC2C3CCC4=C/C(=N/OCCN(C)C)CC[C@]4(C)C3CC[C@@]21C (stereo not given in full) | 91.7% | 73.6% | 91.2% | 89.4% | 91.6% | 65.9% | 68.4 | 93.2% | 97.5% | 93.3% | 98.3% | 78.7% | 80.5% | 86.5% | 79.2% | 57.1% | 99.3% | 84.9% | 57.8% | 101%
13 | COC(c1ccc2ccccc2c1)C(C)C(F)F (stereo not given) | 110% | 97.1% | 99.5% | 111% | 106% | 100% | 97.1 | 95.2% | 91.3% | 99.1% | 112% | 98.2% | 95.9% | 101% | 102% | 96.6% | 112% | 93.4% | 101% | 96.3%
14 | O=c1[nH]cnc2c1C(c1ccc(Br)cc1)c1sc3c(F)cccc3c1O2 (stereo not given) | 100% | 94.6% | 96.1% | 94.5% | 101% | 91.9% | 97.9 | 96.4% | 106% | 101% | 99.2% | 104% | 85.1% | 91.8% | 95.9% | 82.9% | 98.7% | 82.5% | 99.2% | 105%
15 | Cc1cc2nc3c4ccccc4n(CCN(C)C)c3nc2cc1C | 1.97% (active) | 8.35% (active) | -10.5% (active) | 3.96% (active) | 8.24% (active) | 31.2% | 27.6 | 12.2% | 2.35% (active) | 13.2% | -3.11% (active) | 8.23% (active) | 4.8% (active) | 26% | 15.7% | 12.9% | 6.22% (active) | 36.2% | -63.2% (active) | 20.1%
